Screens as filed in PubChem.
Shown are actives, neighbours in structure and some others; about 3.4% of the full set was active somewhere.
TEAD-YAP block – TEAD-YAP interaction inhibition, primary screen, TEAD-YAP interaction inhibitor project, luminescence, HEK-TIYL cells | TEAD-Gal4/YAP UAS-luciferase luminescence | AID 1259422, 2018 | actives 1.4% (n = 640,000) | inhibition, % at 9.12 µM; in the data active = inhibition above about 32%;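 note: 0% = median of test compound wells and 100% = reference inhibitor wells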
FBW7 act – FBW7 E3 ligase activators, primary screen, biochemical, AlphaScreen, human | actives 0.13% (n = 650,000) | F-box/WD repeat-containing protein 7 (Homo sapiens), Q969H0 | normalized activity (activation), % at 26.1 µM | AlphaScreen FBW7–phospho-cyclin E peptide binding, activator screen | AID 1259310, 2017; in the data active = normalized activity above about 1.9%;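 note: purified mutant Fbw7 with reduced substrate affinity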
GPR151 activ – activators of human GPR151, primary screen, cell-based, PathHunter beta-arrestin, luminescence | PathHunter beta-arrestin GPR151 cells | G-protein coupled receptor 151 (Homo sapiens), Q8TDV0 | actives 1% (n = 650,000) | activation, % at 11.2 µM; in the data active = activation above about 4.9%;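 note: 0% = median of compound wells and 100% = cells with positive control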
Target sequence (Q8TDV0 whole entry, looked up): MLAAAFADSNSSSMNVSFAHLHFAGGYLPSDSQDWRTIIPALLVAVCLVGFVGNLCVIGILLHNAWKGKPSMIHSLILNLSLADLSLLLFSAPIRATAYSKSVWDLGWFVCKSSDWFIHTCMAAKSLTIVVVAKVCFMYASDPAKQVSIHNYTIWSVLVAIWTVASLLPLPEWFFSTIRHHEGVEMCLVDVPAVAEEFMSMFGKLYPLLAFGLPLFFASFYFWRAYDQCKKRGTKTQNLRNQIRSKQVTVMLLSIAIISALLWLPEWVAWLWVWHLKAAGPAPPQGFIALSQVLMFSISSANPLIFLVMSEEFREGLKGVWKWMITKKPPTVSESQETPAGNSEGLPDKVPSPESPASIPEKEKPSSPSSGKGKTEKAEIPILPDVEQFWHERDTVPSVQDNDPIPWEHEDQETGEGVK
MITF primary – MITF inhibitors, primary screen, biochemical, AlphaScreen, human | actives 0.91% (n = 650,000) | AlphaScreen MITF homodimerization, bead proximity signal | Microphthalmia-associated transcription factor (Homo sapiens), O75030 | inhibition, % at 2.6 µM; in the data active = inhibition above about 50%;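 note: 0% = vehicle wells with protein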
GPR151 conf act – GPR151 activators, triplicate retest, confirmation, cell-based, PathHunter beta-arrestin, luminescence; activation, % at 11.2 µM; GPR151 PathHunter beta-arrestin cells, 90 min; % of EA-reagent control over plate median; AID 1508609, 2020; shares compounds with GPR151 activ; 6,700 tested, under 10 active;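 active = mean percent activation across replicates above the confirmation screen cutoff of 4.91%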
GPR119 counter – GPR119 activators in beta-arrestin cells, counter-screen for GPR151 activator project, cell-based, PathHunter beta-arrestin, luminescence, triplicate; activation, % at 11.2 µM; AID 1508611, 2020; 90 min; 0 = compound-well median, 100 = enzyme-acceptor control; actives 0.3% (n = 6,700); shares compounds with GPR151 activ;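 active = mean percent activation in the counterscreen above 29.09%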;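 note: counterscreen on off-target GPR119 to flag nonselective hits from the GPR151 activator screen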
The depositor's hits bear a star; . = no result given.

SMILES	TEAD-YAP block	FBW7 act	GPR151 activ	MITF primary	GPR151 conf act	GPR119 counter
O=C(Nc1ccc2c(c1)OCO2)c1ccnc(NCCN2CCOCC2)c1	-18	0	7.1*	7	0	-7
CCN(CC)S(=O)(=O)c1ccc(F)c(C(=O)NCc2ccc(OC)cc2)c1	-2	0	0	-8	.	.
CCOC(=O)c1c(C)oc2ccc(NS(=O)(=O)c3ccc(Br)cc3)cc12	-9	0	0	-5	.	.
CCCc1ccc(C(=O)Oc2ccc(-c3ccc(CCC)cn3)cc2)cc1	23	0	-1	12	.	.
COCc1cc(CN2CCN3C(=O)[C@H](Cc4ccccc4)NC(=O)[C@H]3C2)ccc1OC	7	0	5.7*	4	0	5
O=C(N/N=C/c1ccccc1)c1ccccc1[N+](=O)[O-]	0	0	1	5	.	.
Cc1ccc(-c2c(Nc3ccc(Cl)cc3)c(=O)c2=O)cc1	-3	0	5.0*	3	2	8
O=C(CC(NCc1ccccc1)C(=O)O)Nc1cccc(Cl)c1Cl (configuration not stated)	-3	0	-2	-29	.	.
COc1ccc(OCC(=O)Nc2ccccc2CO)cc1	-15	0	9.2*	3	0	-4
COc1ccc(CCN(Cc2ccccn2)C(=S)Nc2cc(Cl)ccc2C)cc1OC	-5	0	0	-17	.	.
CCN1CCN(C(C)C(=O)Nc2ncc(C)s2)CC1 (configuration not stated)	4	0	7.0*	16	1	12
CCCNC(=O)c1cncc(-c2ccc(C(=O)NC3CC3)cc2)c1	-7	0	5.7*	3	1	6
O=C(Nc1ccc2c(c1)CN(C(=O)Cn1c(=O)oc3ccccc31)CC2)C1CCCO1 (configuration not stated)	-2	0	6.8*	13	-1	-7
Cc1ccccc1NC(=O)C(C)(C)N(Cc1ccco1)C(=O)C(C)Oc1cc(Cl)c(Cl)cc1Cl (configuration not stated)	-8	0	5.6*	12	0	-8
Cc1ccc2c(c1)cc(CN(CCc1ccccc1)C(=O)N1CCOCC1)c1nnnn12	3	0	5.2*	22	1	3
CC1Cc2ccccc2N1S(=O)(=O)c1nnc(NC(=O)c2ccccc2)s1 (configuration not stated)	6	0	0	4	.	.
COc1ccc(OC)c(N=c2ssnc2Cl)c1	-3	0	6.0*	8	0	-5
Cc1ccc(CNC(=O)CSCc2ccc(F)cc2)cc1	-1	0	0	2	.	.
CC(=O)c1ccc(NC(=S)NC(=O)c2ccccc2F)cc1	-67	0	15*	12	0	5
CCOC(=O)C1CCCN(C(=O)c2cccc(-n3c(=S)[nH]c4cc(Cl)ccc4c3=O)c2)C1 (configuration not stated)	0	0	6.6*	4	1	9
CCOCCCNC(=O)c1cc([N+](=O)[O-])ccc1Cl	6	0	23*	10	1	-4
CCCSc1ncccc1C(=O)Nc1c(C)noc1C	-2	0	7.4*	4	0	-6
Cc1cc(C(F)(F)F)nc(SCc2ccc(C(=O)O)o2)n1	8	0	-1	7	.	.
COc1c2occc2c(OC)c2c(=O)cc(C(F)(F)C(F)(F)F)oc12	6	0	5.3*	10	0	5
COc1ccccc1N1CCN(C(=O)CSc2nc3ccccc3c(=O)n2NC(=O)Cc2ccccc2)CC1	14	0	2	23	.	.
SMILES	TEAD-YAP block	FBW7 act	GPR151 activ	MITF primary	GPR151 conf act	GPR119 counter
CCOC(=O)c1sc(/N=C/N(C)C)c(C(=O)OCC)c1C	-9	0	11*	1	1	5
Cc1nn(C(=O)c2ccc([N+](=O)[O-])o2)c(C)c1Sc1ccc(Cl)cc1	-7	0	-1	2	.	.
CCOC(=O)Cc1csc(NC(=O)CSc2nc(C)cc(C)n2)n1	-3	0	5.6*	-2	0	-1
COc1ccc(OC)c(C2NC(C(=O)O)C3C(=O)N(c4cccc(C(=O)O)c4)C(=O)C23)c1 (configuration not stated)	4	0	5.0*	-3	0	1
CC(=O)Nc1ccc(NC(=O)c2ccc3nc(Nc4ccc(-n5ccnc5)cc4)sc3c2)cc1	-3	0	-2	4	.	.
O=C(NCc1cccnc1)c1ccnc(Nc2cnccn2)c1	5	1	6.6*	9	-1	3
N#CC1=C(N)C(C#N)(C#N)C(c2ccccc2F)C2CN(Cc3ccccc3)CC=C12 (configuration not stated)	4	0	1	8	.	.
CCCOC(=O)CN1C(=O)C2C3c4ccccc4C(c4ccccc43)C2C1=O (configuration not stated)	4	0	5.0*	16	-1	-15
Cc1cc(Br)cc(Cl)c1OCCCNCCN(C)C	-4	1	1	-22	.	.
CCN1CCCC1CNC(=O)c1c(O)c2c([nH]c1=O)CCCC2 (configuration not stated)	5	0	6.8*	6	0	2
COc1ccccc1N1CCN(C2CCCN(C(=O)C3CCCCC3)C2)CC1 (configuration not stated)	-1	0	0	8	.	.
O=C(Nc1ccccc1Cl)/C(=C\c1ccc([N+](=O)[O-])cc1)NC(=O)c1ccccc1Br	-9	0	2	-5	.	.
Cc1ccc([N+](=O)[O-])cc1-c1ccc(C2NC(C(=O)O)CS2)o1 (configuration not stated)	11	0	0	13	.	.
COc1ccc(CCN=C(NC(=O)Nc2ccccc2)Nc2nc(C)cc(C)n2)cc1	-6	0	0	4	.	.
CCn1c(O)c(C=NC2CCCC2)c(=O)[nH]c1=S	3	0	5.2*	-12	0	0
COc1ccc(N2CCN(Cc3ccc(OC)cc3OC)CC2)cc1	-14	0	0	39	.	.
C=CCc1cccc(Cl)c1OCCN1CCOCC1	-2	0	-1	-22	.	.
C=CCn1c(/N=C/c2ccc(OC)cc2)nc2ccccc21	5	0	5.0*	6	2	12
